These are literature values, as cited in PubChem BioAssay AID977611.

The whole screen tested about 3,900 compounds, of which about 3,900 (100%) were called active. The limit is not given here; nearly all actives have Kd up to about 4200 µM. So high a share suggests a set chosen from earlier hits. The list shows a part of the results. Bridge positions count the residues as written; N and C are the ends. Where a SMILES comes first, the peptide text is derived from it. Square brackets hold non-standard residues; d marks the D form. Bridges are numbered along the chain shown (N, C = ends). Peptide text beside a SMILES is read from it. Orn(CH(NH2)2) = NC(N)NCCC[C@H](N)C(=O)O

The nature of the data set: PubChem AID 977611. The following applies: PDB protein-ligand complexes, literature Kd.

One may read the Kd as the free concentration of one partner at which half of the binding sites on the other are occupied at equilibrium, for simple one-to-one binding. As for `O=C1N=C(N=Nc2c(O)[nH]c3ccc(S(O)(O)O)cc23)S/C1=C\c1ccco1`, the Kd (protein: NUCLEOCAPSID PROTEIN P7, PDB entry 2m3z) was 0.27 µM (active).

For `Oc1ccc2c3c1O[C@H]1c4[nH]c5ccccc5c4C[C@@]4(O)[C@@H](C2)N(CC2CC2)CC[C@]314`, the Kd (protein: Soluble cytochrome b562, Delta-type opioid receptor chimeric protein, PDB entry 4n6h) is 0.00052 µM (active).

In the case of H-SPSGVFTFG-OH, the Kd is 49 µM (active) (protein: Capsid protein p24, PDB entry 4u0c) and 49 µM (active) (protein: Gag polyprotein, PDB entry 4u0d).

In the case of H-SSKPDIVG-OH, under “protein: NprR, PDB entry 4gpk”, the Kd was 0.03 µM (active).

With H-KHWVYY-OH, the equilibrium dissociation constant (Kd) (PDB entry 1abt) is 1.4 µM (active).

For `CC(C)[C@H](NC(=O)[C@H](CO[P+](O)(O)O)NC(=O)[C@H](Cc1cnc[nH]1)NC(=O)[C@@H](N)Cc1ccc(O)cc1)C(=O)N[C@H](C(=O)N[C@@H](CCCNC(N)N)C(=O)N[C@@H](Cc1ccc(O)cc1)C(=O)N[C@@H](C)C(=O)O)C(C)C`, under “protein: MOB kinase activator 1A, PDB entry 4jiz”, the Kd was 2.4 µM (active).

For the molecule `OC[C@H]1O[C@@H](S[C@@H]2O[C@H](CO)[C@H](O)[C@H](O)[C@@H]2O)[C@@H](O)[C@@H](O)[C@H]1O`, where the note is “protein: Galectin-3, PDB entry 4jck”, the equilibrium dissociation constant (Kd) is 4300 µM (active).

As for `OC[C@H]1O[C@@H](S[C@@H]2O[C@H](CO)[C@H](O)[C@H](O)[C@H]2O)[C@H](O)[C@@H](O)[C@H]1O`, the Kd (protein: Galectin-3, PDB entry 4jc1) is 50 µM (active).

Consider `O=c1cccc2n1C[C@@H]1CNC[C@H]2C1`, for which the Kd by setting is: (protein: Aplysia californica acetylcholine-binding protein (AChBP), PDB entry 4AFO) 1.64 µM (active); (protein: Aplysia californica acetylcholine-binding protein (AChBP), PDB entry 4bqt) 1.64 µM (active).

In the case of `Cc1ccc(N2C(=O)C(=O)/C(=C(/O)c3ccccc3)[C@@H]2c2cc(Br)cs2)cc1C(=O)O`, the Kd (protein: Polymerase cofactor Ebola virus VP35, PDB entry 4ibd) was 215 µM (active).

For the molecule `O=C1C(=O)N(c2ccc(Cl)c(C(=O)O)c2)[C@@H](c2cc(Br)cs2)/C1=C(\O)c1ccccc1`, for the setting “protein: Polymerase cofactor Ebola virus VP35, PDB entry 4ibe”, the Kd is 70.6 µM (active).

With `O=C(O)[C@H]1C2CCC(CC2)[C@@H]1Nc1nc(-c2c[nH]c3ncc(F)cc23)ncc1F`, the Kd (protein: Influenza polymerase basic protein 2 (PB2), PDB entry 4p1u) was 0.003 µM (active).

As to `Cc1cccc(/C(O)=C2\C(=O)C(=O)N(c3ccc(CC(=O)O)cc3)[C@H]2c2cc(Cl)c3c(c2)OCO3)c1`, the dissociation constant (Kd) (protein: Polymerase cofactor Ebola virus VP35, PDB entry 4ibg) was 108 µM (active).

As to `O=C1C(=O)N(c2cccc(C(=O)O)c2)[C@@H](c2cc(Cl)c3c(c2)OCO3)/C1=C(\O)c1cccc(C(F)(F)F)c1`, under “protein: Polymerase cofactor Ebola virus VP35, PDB entry 4ibi”, the Kd was 73 µM (active).

Consider `O=C(O)Cc1ccc(N2C(=O)C(=O)/C(=C(/O)c3ccccc3Cl)[C@@H]2c2ccccc2Cl)cc1`, for which the Kd (protein: Polymerase cofactor Ebola virus VP35, PDB entry 4ibc) is 1050 µM (active).

For the molecule `O=C(O)c1cccc(N2C(=O)C(O)=C(C(=O)c3ccc(Cl)s3)[C@@H]2c2cc(Cl)c3c(c2)OCO3)c1`, the Kd (protein: Polymerase cofactor Ebola virus VP35, PDB entry 4ibk) was 50.4 µM (active).

As for `O=C1C(=O)N(c2cccc(C(=O)O)c2)[C@@H](c2cccc(C(F)(F)F)c2)/C1=C(\O)c1cccc(C(F)(F)F)c1`, where the note is “protein: Polymerase cofactor Ebola virus VP35, PDB entry 4ibj”, the Kd was 47 µM (active).

For `CCN1c2cc(N)ccc2-c2ccc(N)cc2[C@H]1c1ccccc1`, the Kd (protein: Putative regulatory protein, PDB entry 3vvy) was 14.6 µM (active).

Take `CO[C@@H]1O[C@@H](C)[C@@H](O)[C@@H](O)[C@@H]1O`: for the setting “protein: Ralstonia solanacearum fucose-binding lectin protein, PDB entry 4csd”, the Kd was 1.23 µM (active).

`Nc1c(O)n(Cc2ccccc2)c(=O)[nH]c1=O`: the dissociation constant (Kd) runs as follows: (protein: Glucose-1-phosphate thymidylyltransferase (RmlA), PDB entry 3zll) 0.395 µM (active); (protein: Glucose-1-phosphate thymidylyltransferase (RmlA), PDB entry 4AS6) 0.395 µM (active).

As for `C[C@@H](O)[C@H](NC(=O)[C@@H]1CCCN1C(=O)[C@H](CO[P+](O)(O)O)NC(=O)[C@@H](N)Cc1ccc(O)cc1)C(=O)N[C@@H](CO)C(=O)N1CCC[C@H]1C(=O)O`, the Kd (protein: CTD INTERACTING DOMAIN of RNA processing factor SCAF8, PDB entry 3d9n) is 90 µM (active).

For the molecule `C[C@@H](O)[C@H](NC(=O)[C@@H]1CCCN1C(=O)[C@H](CO)NC(=O)[C@@H](N)Cc1ccc(O)cc1)C(=O)N[C@@H](CO[P+](O)(O)O)C(=O)N1CCC[C@H]1C(=O)N[C@@H](CO)C(=O)O`, the equilibrium dissociation constant (Kd) (protein: CTD INTERACTING DOMAIN of RNA processing factor SCAF8, PDB entry 3d9m) was 330 µM (active).

Turning to `C[C@H](Nc1nc(-c2c[nH]c3ncc(Cl)cc23)ncc1F)C(=O)N(C)C`, the Kd (protein: Influenza polymerase basic protein 2 (PB2), PDB entry 4ncm) was 0.1 µM (active).

Take `CC(C)[C@H](NC(=O)[C@H](Cc1c[nH]c2ccccc12)NC(=O)[C@H](Cc1c[nH]cn1)NC(=O)[C@H](CCCCN)NC(=O)[C@H](Cc1c[nH]c2ccccc12)NC(=O)CNC(=O)[C@H](CCCNC(N)N)NC(=O)[C@@H](N)Cc1ccc(O)cc1)C(=O)N[C@@H](Cc1ccc(O)cc1)C(=O)N[C@@H](Cc1ccc(O)cc1)C(=O)N[C@H](C(=O)N[C@H]1CSSC[C@@H](C(=O)N2CCC[C@H]2C(=O)N[C@@H](CC(=O)O)C(=O)N[C@H](C(=O)N2CCC[C@H]2C(=O)N[C@@H](Cc2ccc(O)cc2)C(=O)O)[C@H](C)O)NC1=O)[C@@H](C)O`: the Kd (PDB entry 1idg) was 0.065 µM (active).

`CC(C)[C@H](NC(=O)[C@H](Cc1c[nH]c2ccccc12)NC(=O)[C@H](Cc1c[nH]cn1)NC(=O)[C@H](CCCCN)NC(=O)[C@H](Cc1c[nH]c2ccccc12)NC(=O)CNC(=O)[C@H](CCCNC(N)N)NC(=O)[C@@H](N)Cc1ccc(O)cc1)C(=O)N[C@@H](Cc1ccc(O)cc1)C(=O)N[C@@H](Cc1ccc(O)cc1)C(=O)N[C@H](C(=O)N[C@H]1CSSC[C@@H](C(=O)N2CCC[C@H]2C(=O)N[C@@H](CC(=O)O)C(=O)N[C@H](C(=O)N2CCC[C@H]2C(=O)N[C@@H](Cc2ccc(O)cc2)C(=O)O)[C@@H](C)O)NC1=O)[C@@H](C)O` (H-Y[Orn(CH(NH2)2)]GWKHWVYYTCCPDTPY-OH; disulfide 12-13): the Kd (protein: Cbtx, PDB entry 1lxh) is 0.065 µM (active).

Regarding `C[C@H](CC(=O)O)c1n[nH]c2nc(N)[nH]c(=O)c2c1=O`, the Kd (protein: Dihydropteroate Synthase, PDB entry 4d8z) is 0.51 µM (active).

In the case of `Nc1nc2[nH]nc(CCC(=O)O)c(=O)c2c(=O)[nH]1`, the Kd (protein: Dihydropteroate Synthase, PDB entry 4db7) is 0.273 µM (active).

Turning to `C[C@@H](C(=O)O)c1n[nH]c2nc(N)[nH]c(=O)c2c1=O`, the Kd (protein: Dihydropteroate Synthase, PDB entry 4daf) is 0.076 µM (active).

Turning to `COc1ccccc1[C@@H](Br)[C@H](NC(=O)c1ccc([N+](=O)[O-])cc1)C(=O)N1CCCCC1`, the Kd (protein: Capsid protein, PDB entry 4g93) is 300 µM (active).

As to `Nc1ncnc2c1ncn2[C@@H]1O[C@H](COP(O)O)[C@@H](O)[C@H]1O`, the Kd (PDB entry 4qsk) is 8 µM (active).

Turning to `C[C@@H](Oc1ccc(Oc2ncc(C(F)(F)F)cc2Cl)cc1)C(=O)O`, the Kd (protein: carboxyltransferase subunit of ACC (AccD6), PDB entry 4g2r) is 35.8 µM (active).

With `OC(Cc1cccc(-c2cccc3c2oc2ccccc23)c1)([P+](O)(O)O)[P+](O)(O)O`, the Kd (protein: Diterpene synthase Rv3378c, PDB entry 3wqm) was 0.56 µM (active).

Take `CN1CCN(c2cccc(CN)c2)CC1`: the Kd (protein: CATIONIC TRYPSIN, PDB entry 4abg) was 271 µM (active).

Consider `CC(C)C[C@@H]1NC(=O)[C@H](C)NC(=O)[C@@H]2CSSC[C@H](NC(=O)CN)C(=O)N[C@@H](CSSC[C@@H](C(=O)O)NC(=O)[C@H](Cc3ccc(O)cc3)NC(=O)[C@H](CCCCN)NC(=O)[C@@H]3CCCN3C(=O)[C@H](CC(N)=O)NC(=O)[C@H](CC(N)=O)NC1=O)C(=O)N[C@@H](CO)C(=O)N[C@@H](CC(C)C)C(=O)N1CCC[C@H]1C(=O)N1CCC[C@H]1C(=O)N2` (H-GCCSLPPCALNNPKYC-OH; disulfide 2-8, 3-16), for which the Kd (protein: nicotinic acetylcholine receptor homolog AChBP(?7-nAChR), PDB entry 2br8) was 0.0326 µM (active).
